These results are taken from PubChem BioAssay (NCATS).

Records with an inconclusive call do not appear. Entries that show only a call come without a potency. The source made the active and inactive calls. Calls follow the shape of the full dose curve.
Potency is read from the fitted curve at half-maximal effect.

Nucleoprotein (Lymphocytic choriomeningitis virus (strain Armstrong)), sequence (P09992 whole entry, looked up): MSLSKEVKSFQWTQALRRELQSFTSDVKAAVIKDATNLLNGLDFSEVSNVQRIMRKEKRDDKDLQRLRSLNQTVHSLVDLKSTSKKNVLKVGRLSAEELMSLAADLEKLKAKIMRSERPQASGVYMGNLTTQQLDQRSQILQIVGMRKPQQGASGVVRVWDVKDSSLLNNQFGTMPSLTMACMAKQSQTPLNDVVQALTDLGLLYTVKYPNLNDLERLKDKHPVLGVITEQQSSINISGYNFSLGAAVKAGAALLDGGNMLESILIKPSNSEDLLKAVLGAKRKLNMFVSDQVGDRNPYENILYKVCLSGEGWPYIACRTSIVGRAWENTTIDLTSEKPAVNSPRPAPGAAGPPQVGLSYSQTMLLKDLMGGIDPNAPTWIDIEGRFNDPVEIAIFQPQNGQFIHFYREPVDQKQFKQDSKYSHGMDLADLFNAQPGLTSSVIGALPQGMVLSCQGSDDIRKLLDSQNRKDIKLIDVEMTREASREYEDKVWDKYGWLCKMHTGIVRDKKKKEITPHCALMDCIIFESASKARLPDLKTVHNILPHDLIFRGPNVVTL

The assay has as its target Nucleoprotein (Lymphocytic choriomeningitis virus (strain Armstrong)) (UniProt P09992). The assay can be described thus: qHTS for Inhibitors of the Functional Ribonucleoprotein Complex (vRNP) of Lymphocytic Choriomeningitis Arenaviruses (LCMV): LCMV Primary Screen - GLuc reporter signal (AID 1347086). Also: nearly all actives have a fitted effect of over 70% in size. Particulars: LCMV minigenome vRNP cell assay, Gaussia luciferase reporter; series mostly up to 57.5 µM.
As for `Cc1ccc(C(=O)C(=O)O)cc1C`, the Potency entry was “inactive”.

`COC(=O)c1cc(Cl)ccc1OC`: the Potency entry is “inactive”. For the compound `CCCCC(O)/C=C(C)/C=C/C=C/C(=O)N1CCCC1=O` (stereo not drawn), the Potency entry was “inactive”. The entry for `Nc1ccc(S(=O)(=O)Nc2ccc(Cl)nn2)cc1` is “inactive”; for `NC(=O)N1c2ccccc2C=Cc2ccccc21` it is “inactive”; for `NC(=O)c1ncn([C@@H]2O[C@H](CO)[C@@H](O)[C@H]2O)c1O` it is “inactive”. As for `O=C(Cn1ccnc1[N+](=O)[O-])NCc1ccccc1`, the entry is “inactive”; as for `Cc1cc(=O)oc2cc(O[C@@H]3SC[C@@H](O)[C@H](O)[C@H]3O)ccc12`, “inactive”; as for `CCOC(=O)[C@H](CCc1ccccc1)N[C@@H](C)C(=O)N1CCC[C@H]1C(=O)O`, “inactive”. Turning to `CC(C)CCCC(C)NCCC(C)C` (stereo not drawn), the Potency entry was “inactive”. For the compound `CCn1ccc(NS(=O)(=O)c2ccc(N)cc2)nc1=O`, the Potency result was “inactive”. The entry for `CNCc1ccccc1` is “inactive”; for `CCOC(=O)c1ccc(OCCN2C[C@H](O)[C@@H](O)[C@H](O)[C@H]2CO)cc1` it is “inactive”; for `Nc1c(I)cc(I)c(C(=O)N(CCC(=O)O)c2ccccc2)c1I` it is “inactive”.

Consider `NC(N)=NC(=O)Cc1c(Cl)cccc1Cl`, for which the Potency entry is “inactive”.

Turning to `O=C1CC[C@H](C(=O)N2CCCCC2)N1`, the Potency result was “inactive”. On to `CC(=O)Nc1c(I)cc(I)c(C(=O)O)c1I`, for which the Potency entry is “inactive”. For the compound `CS(=O)(=O)c1ccc([C@@H](O)[C@@H](CF)NC(=O)C(Cl)Cl)cc1`, the Potency entry was “inactive”. As for `CC(C(=O)O)c1cccc(Oc2ccccc2)c1` (stereo not drawn), the Potency entry was “inactive”. On to `O=C(O)Cn1cnnn1`, for which the Potency result was “inactive”. Take `NC1CCN(c2cccc(Cl)n2)CC1`: the Potency entry was “inactive”. The entry for `Nc1ccc(C(=O)Oc2ccccc2)c(O)c1` is “inactive”. `NS(=O)(=O)c1cc(-c2nn[nH]n2)c(NCc2cccs2)cc1Cl`: the Potency entry is “inactive”. The entry for `Cc1cc(O)cc2c1O[C@](C)(CCC[C@H](C)CCC[C@H](C)CCCC(C)C)CC2` is “inactive”; for `COc1cccc2c1C(=O)c1c(O)c3c(c(O)c1C2=O)C[C@@](O)(C(C)=O)C[C@H]3O[C@H]1C[C@H](N)[C@H](O)[C@H](C)O1` it is 273 nM (active). Regarding `Cc1oc(=O)oc1CN1CCN(c2cc3c(cc2F)c(=O)c(C(=O)O)c2n3C(C)S2)CC1` (stereo not drawn), the Potency result is “inactive”. The entry for `CCCCCCCCCCCCCCCCO` is “inactive”. The entry for `CN1C(C(=O)Nc2ccccn2)=C(O)c2sccc2S1(=O)=O` is “inactive”; for `CC(C)(C)NCC(O)COc1ccccc1OCC1CCCO1` (stereo not drawn) it is “inactive”. For the compound `COC(=O)/C=C(/C)N`, the Potency entry was “inactive”. Turning to `Nc1nc(N)nc(-c2cc(Cl)ccc2Cl)n1`, the Potency result is “inactive”. With `CC1(C)O[C@@H]2C[C@H]3[C@@H]4CCC5=CC(=O)C=C[C@]5(C)[C@@]4(F)[C@@H](O)C[C@]3(C)[C@]2(C(=O)CO)O1`, the Potency result was “inactive”. On to `O=C1C(O)=C(O)C(=O)C(O)=C1O`, for which the Potency entry is “inactive”. For `NC(CS)C(=O)O` (stereo not drawn), the Potency result is “inactive”. The entry for `CCOC(=O)C1=C[C@@H](OC(CC)CC)[C@H](NC(C)=O)[C@@H](N)C1` is “inactive”; for `Cc1cccc(C(=O)O)c1O` it is “inactive”; for `CC(C)(C)NCC(O)c1cc(O)cc(O)c1` (stereo not drawn) it is “inactive”. The entry for `Cc1cccc(C)c1NC(=O)CN1CCCCCC1` is “inactive”.
